Publication PMC8159961, “Exploring protein hotspots by optimized fragment pharmacophores” (Nature Communications, 2021)

Each compound was assayed against histone methyltransferase SET domain containing 2 (SETD2) (Homo sapiens, UniProt Q9BYW2) (assay: primary screen, binary call; higher = more effect of the substance).
Experimental: The Chemiluminescence assay evaluates SETD2 specific tri -methylation activity towards histone H3K36. The kit consist s of recombinant SETD2, S-adenosylmethionine and a specific H3K36me3 antibody and was performed according to the manufacturer’s protocol (Catalo g- No. 52060, https://bpsbioscience.com/setd2 -chemiluminescent-assay-kit-52060). Values were blank corrected and normalized . Enzymatic activities were calculated relative to the positive control of the kit (full enzymatic activity) and to the known SET doma in inhibitor Sinefungin28 used as negative control (complete enzymatic activity inhibition). Compounds used were diluted in DMSO.

histone methyltransferase SET domain containing 2 (SETD2), sequence (Q9BYW2 whole entry, looked up, the tested form may be a part): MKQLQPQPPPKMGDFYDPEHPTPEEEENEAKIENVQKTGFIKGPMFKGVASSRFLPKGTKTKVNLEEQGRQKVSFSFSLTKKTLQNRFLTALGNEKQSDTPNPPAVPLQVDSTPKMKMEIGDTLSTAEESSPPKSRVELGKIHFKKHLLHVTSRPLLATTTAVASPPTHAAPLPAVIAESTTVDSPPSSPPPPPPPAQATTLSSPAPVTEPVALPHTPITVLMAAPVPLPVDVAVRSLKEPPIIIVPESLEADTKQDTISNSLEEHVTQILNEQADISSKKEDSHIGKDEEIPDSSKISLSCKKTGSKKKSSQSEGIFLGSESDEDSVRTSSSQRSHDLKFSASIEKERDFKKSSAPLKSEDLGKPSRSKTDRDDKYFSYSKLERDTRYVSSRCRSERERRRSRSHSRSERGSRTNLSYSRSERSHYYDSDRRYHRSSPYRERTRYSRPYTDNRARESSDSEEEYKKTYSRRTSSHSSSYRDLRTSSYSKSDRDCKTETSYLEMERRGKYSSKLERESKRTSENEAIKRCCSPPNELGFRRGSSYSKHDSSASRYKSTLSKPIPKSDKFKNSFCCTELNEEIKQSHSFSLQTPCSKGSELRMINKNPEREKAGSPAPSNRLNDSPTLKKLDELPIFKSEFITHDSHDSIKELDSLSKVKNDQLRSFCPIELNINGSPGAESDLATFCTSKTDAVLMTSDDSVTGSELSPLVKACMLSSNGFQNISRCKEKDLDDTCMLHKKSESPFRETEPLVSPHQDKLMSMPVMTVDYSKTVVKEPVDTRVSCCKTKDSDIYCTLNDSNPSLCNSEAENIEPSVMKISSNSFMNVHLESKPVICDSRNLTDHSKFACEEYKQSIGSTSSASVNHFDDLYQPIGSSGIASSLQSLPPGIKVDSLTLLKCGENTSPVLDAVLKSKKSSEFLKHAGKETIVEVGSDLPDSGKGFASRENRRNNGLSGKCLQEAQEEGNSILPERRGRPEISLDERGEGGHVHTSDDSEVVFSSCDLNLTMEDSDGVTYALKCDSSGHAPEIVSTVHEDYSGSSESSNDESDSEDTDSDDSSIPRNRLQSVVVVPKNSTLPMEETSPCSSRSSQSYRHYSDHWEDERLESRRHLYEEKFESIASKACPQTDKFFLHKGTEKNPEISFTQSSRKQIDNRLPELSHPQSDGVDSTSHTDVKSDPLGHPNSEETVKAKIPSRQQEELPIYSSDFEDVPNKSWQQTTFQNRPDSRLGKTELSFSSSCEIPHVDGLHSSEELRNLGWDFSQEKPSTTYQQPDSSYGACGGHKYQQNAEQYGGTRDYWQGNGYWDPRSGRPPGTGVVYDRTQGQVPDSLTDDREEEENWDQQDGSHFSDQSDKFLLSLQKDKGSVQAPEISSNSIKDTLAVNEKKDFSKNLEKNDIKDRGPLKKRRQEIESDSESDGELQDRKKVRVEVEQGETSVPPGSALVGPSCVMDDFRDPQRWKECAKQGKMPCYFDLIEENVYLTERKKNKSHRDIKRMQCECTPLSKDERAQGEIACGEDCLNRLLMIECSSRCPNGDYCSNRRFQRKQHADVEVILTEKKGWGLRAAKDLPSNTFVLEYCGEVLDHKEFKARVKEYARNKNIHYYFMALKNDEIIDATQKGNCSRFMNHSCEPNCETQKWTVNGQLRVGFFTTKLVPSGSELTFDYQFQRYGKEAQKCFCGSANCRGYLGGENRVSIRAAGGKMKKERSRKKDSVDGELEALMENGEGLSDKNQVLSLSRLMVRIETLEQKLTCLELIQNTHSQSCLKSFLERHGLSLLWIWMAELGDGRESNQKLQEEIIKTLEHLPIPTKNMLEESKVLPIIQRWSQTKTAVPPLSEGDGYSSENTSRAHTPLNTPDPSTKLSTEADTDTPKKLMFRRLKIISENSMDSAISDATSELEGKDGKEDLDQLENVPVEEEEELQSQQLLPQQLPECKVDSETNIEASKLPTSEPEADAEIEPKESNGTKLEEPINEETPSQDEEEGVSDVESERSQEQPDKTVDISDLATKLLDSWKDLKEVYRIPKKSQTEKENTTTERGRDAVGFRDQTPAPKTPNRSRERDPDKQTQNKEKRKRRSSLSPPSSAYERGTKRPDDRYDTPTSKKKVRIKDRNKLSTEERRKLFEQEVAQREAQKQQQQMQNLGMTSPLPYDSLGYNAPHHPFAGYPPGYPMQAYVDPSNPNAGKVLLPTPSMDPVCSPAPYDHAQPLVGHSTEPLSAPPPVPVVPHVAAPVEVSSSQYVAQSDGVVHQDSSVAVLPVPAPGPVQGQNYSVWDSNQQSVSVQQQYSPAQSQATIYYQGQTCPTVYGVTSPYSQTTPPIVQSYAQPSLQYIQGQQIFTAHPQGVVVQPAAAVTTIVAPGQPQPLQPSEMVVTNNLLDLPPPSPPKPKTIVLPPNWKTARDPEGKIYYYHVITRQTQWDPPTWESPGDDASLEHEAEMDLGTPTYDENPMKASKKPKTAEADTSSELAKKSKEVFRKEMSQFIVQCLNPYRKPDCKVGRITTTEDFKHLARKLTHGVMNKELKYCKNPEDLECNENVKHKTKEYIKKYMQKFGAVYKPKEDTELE

SETD2, active:
O=C1NC(=O)/C(=C\c2cccs2)N1 1

SETD2, inactive:
O=C(CN1CCNCC1)c1ccccc1 0
COc1ccccc1C1CCNCC1 0
CCn1cnc2ccccc21 0
NC(=O)N1CCC(C(=O)O)CC1 0
CCN(CC)c1cccc(C)c1 0
COC(=O)c1c(C)nc(C2CC2)[nH]c1=O 0
O=C(c1ccccc1F)N1CCNCC1 0
COc1ccc(CN2CCNCC2)cc1F 0
O=C(O)c1ccc(CN2CCOCC2)cc1 0
Brc1ccc(-c2ccon2)cc1 0
